mHTT-CaM PPI inh – mHTT-calmodulin interaction abrogation | P42858 | AlphaScreen His-mHTT/GST-CaM binding, luminescence | inhibition, % at 15 µM | 190,000 tested, 3.6% active | AID 1671202;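 note: 0% = both proteins with DMSO and 100% = one protein alone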
Pf apPOL inh – Pf-apPOL DNA polymerase inhibition; Recombinant Pf-apPOL, molecular beacon fluorescence, 1.5 h; inhibition, % at 10 µM; 210,000 tested, 0.25% active
An asterisk follows results filed as active. The full list was thinned out, with hits kept by preference. Cut-off read from the data, not from the text of the source: active = inhibition above about 50%; inactive = the rest.

What do the screens show for `Cc1cccc(NCc2ccc([N+](=O)[O-])cc2)c1`?
mHTT-CaM PPI inh: 39; Pf apPOL inh: -1

What do the screens show for `CC(C)NC(=O)c1csc(COc2cccc(C(F)(F)F)c2)n1`?
mHTT-CaM PPI inh: 14; Pf apPOL inh: -3

What do the screens show for `CCc1ccc(S(=O)(=O)N2CCC(c3cc(N)on3)CC2)cc1`?
mHTT-CaM PPI inh: 3; Pf apPOL inh: -2

How did NC(=O)c1nc(-c2ccc([N+](=O)[O-])cc2)nc2c1[nH]c(=O)n2-c1ccccc1F do in these assays?
mHTT-CaM PPI inh: 6; Pf apPOL inh: 7

Results for COCCn1c(=N)c(S(=O)(=O)c2ccc(C)cc2)cc2c(=O)n3ccccc3nc21 ?
mHTT-CaM PPI inh: 4; Pf apPOL inh: -16

What do the screens show for `COc1cc(OC)c2ccc(=O)oc2c1C(CCN1CCN(c2ccccc2)CC1)c1ccc(N(C)C)cc1` (stereo unspecified)?
mHTT-CaM PPI inh: 84*; Pf apPOL inh: -2

Results for O=C(c1cccc(Cl)c1)N1CCN(c2ccccc2F)CC1 ?
mHTT-CaM PPI inh: -6; Pf apPOL inh: -8

How did Oc1ccc(F)cc1C1=NNC(c2ccc3c(c2)OCCO3)C1 (stereo unspecified) do in these assays?
mHTT-CaM PPI inh: 39; Pf apPOL inh: 1

Results for COC(=O)c1ccc(N2CCN(C(C)C)CC2)c(NC(=O)c2ccccc2C)c1 ?
mHTT-CaM PPI inh: -5; Pf apPOL inh: 0

How did CC1=NOC(=O)/C1=C/c1ccccc1OCc1ccc(Br)cc1 do in these assays?
mHTT-CaM PPI inh: 54*; Pf apPOL inh: 1

Results for Cc1cc(C)n2nc(SC(C)C(=O)NCc3ccccc3Cl)nc2n1 (stereo unspecified) ?
mHTT-CaM PPI inh: -1; Pf apPOL inh: 60*

How did C=CCNC(=O)c1c[nH]c2ccc(S(=O)(=O)N(CC)c3ccc(F)cc3)cc2c1=O do in these assays?
mHTT-CaM PPI inh: 15; Pf apPOL inh: -10

Results for O=C(/C=C/c1ccccc1)Nc1c2c(nn1-c1ccc([N+](=O)[O-])cc1)CSC2 ?
mHTT-CaM PPI inh: 56*; Pf apPOL inh: -10

What do the screens show for `O=C1CCc2c1[nH]c1ccc(C3CCCCC3)cc21`?
mHTT-CaM PPI inh: 10; Pf apPOL inh: 4

Results for CC1(C)CC(C)(c2ccc(Cl)cc2)c2ccccc2N1 (stereo unspecified) ?
mHTT-CaM PPI inh: 85*; Pf apPOL inh: -10

How did NC(=O)c1cc(NC(=O)c2cccs2)ccc1N1CCOCC1 do in these assays?
mHTT-CaM PPI inh: 4; Pf apPOL inh: 3

Results for Cc1nnc2cc(N3CCN(Cc4csc5c4CCCC5)CC3)cnn12 ?
mHTT-CaM PPI inh: 28; Pf apPOL inh: 3

Results for CC(C)(C)c1ccc(OCC(O)CN2CCN(Cc3ccc4c(c3)OCO4)CC2)cc1 (stereo unspecified) ?
mHTT-CaM PPI inh: 24; Pf apPOL inh: -1

What do the screens show for `Cc1cccc(CNC(=O)c2nn(C)c3c2CN(C(=O)Cc2cccs2)CC3)c1`?
mHTT-CaM PPI inh: 69*; Pf apPOL inh: -10

How did COc1cccc(CN2CCc3c(cc(C(=O)Nc4cc(C)ccc4OC)n3C)C2)c1 do in these assays?
mHTT-CaM PPI inh: 86*; Pf apPOL inh: -5

What do the screens show for `COc1cccc(CN2CCN(Cc3ccc(OC)c(OC)c3OC)CC2)c1`?
mHTT-CaM PPI inh: -9; Pf apPOL inh: 1

How did O=C(Nc1nc(-c2cccnc2)cs1)c1ccc(S(=O)(=O)N2CCc3ccccc32)cc1 do in these assays?
mHTT-CaM PPI inh: 9; Pf apPOL inh: -5

What do the screens show for `Cc1cc(C)c(N2C(=O)NC(=O)/C(=C\c3ccc([N+](=O)[O-])o3)C2=O)c(C)c1`?
mHTT-CaM PPI inh: 60*; Pf apPOL inh: -12

What do the screens show for `Cc1ccc(-c2ccc(/C=C3\C(=O)NN(c4ccc(F)cc4)C3=O)o2)c([N+](=O)[O-])c1C`?
mHTT-CaM PPI inh: 40; Pf apPOL inh: 6

What do the screens show for `CCc1nncn1C1CCN(C(=O)c2ccc3ccccc3n2)C1` (stereo unspecified)?
mHTT-CaM PPI inh: 3; Pf apPOL inh: -2

How did Cc1cc(C)c(NC(=O)C2CCN(C(=O)c3cc4ccsc4[nH]3)CC2)c(C)c1 do in these assays?
mHTT-CaM PPI inh: 42; Pf apPOL inh: 1

How did Cc1ccc(O)c(C2=NCCNC(C(F)(F)C(F)F)=C2)c1 do in these assays?
mHTT-CaM PPI inh: 7; Pf apPOL inh: 59*

What do the screens show for `CC(C)(C)c1cc(C(=O)O)cc(C(C)(C)C)c1O`?
mHTT-CaM PPI inh: -8; Pf apPOL inh: 3

Results for Cc1ccc(N2C(=O)CC(N3CCN(c4ccc(F)cc4)CC3)C2=O)cc1 (stereo unspecified) ?
mHTT-CaM PPI inh: 13; Pf apPOL inh: -1

What do the screens show for `O=C(Nc1nnc(-c2cc(Cl)sc2Cl)o1)c1cccc(N2C(=O)CCC2=O)c1`?
mHTT-CaM PPI inh: 34; Pf apPOL inh: -19

How did CCN(CC)c1ccc2cc(C(=O)Nc3ccc(C#N)cc3)c(=O)oc2c1 do in these assays?
mHTT-CaM PPI inh: 0; Pf apPOL inh: 1

Results for CCC(=O)NCc1csc(C2CCN(S(=O)(=O)c3cc(C)ccc3C)CC2)n1 ?
mHTT-CaM PPI inh: 13; Pf apPOL inh: 2

What do the screens show for `COc1cccc(C(=O)Nc2ccc(F)c(Cl)c2)c1`?
mHTT-CaM PPI inh: -15; Pf apPOL inh: -11

What do the screens show for `COc1ccc(-c2cc3nc4c(c(=O)n3[nH]2)CN(C(=O)c2ccc(C)c(F)c2)CC4)cc1`?
mHTT-CaM PPI inh: 80*; Pf apPOL inh: 41

What do the screens show for `CCOC(=O)c1ccccc1NC(=O)CSc1nnc(-c2c[nH]c3ccccc23)n1C`?
mHTT-CaM PPI inh: 1; Pf apPOL inh: -11

What do the screens show for `O=[N+]([O-])c1cccc(C2Nc3ccccc3-c3nc4ccccc4n32)c1` (stereo unspecified)?
mHTT-CaM PPI inh: 32; Pf apPOL inh: -30

Assay outcomes deposited in PubChem by University of Kansas High Throughput Screening Laboratory.
